Hit rate of the full screen: of about 310,000 compounds, about 1,600 (0.52%) were called active.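 Rule for the calls: active = activation above the mean of controls blocked by dofetilide plus 5 SD; inactive = the rest.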 Many of the other results were omitted from the sample, so actives are more common in it than they were.

Sequence of Voltage-gated inwardly rectifying potassium channel KCNH2 (Homo sapiens) (Q12809 whole entry, looked up): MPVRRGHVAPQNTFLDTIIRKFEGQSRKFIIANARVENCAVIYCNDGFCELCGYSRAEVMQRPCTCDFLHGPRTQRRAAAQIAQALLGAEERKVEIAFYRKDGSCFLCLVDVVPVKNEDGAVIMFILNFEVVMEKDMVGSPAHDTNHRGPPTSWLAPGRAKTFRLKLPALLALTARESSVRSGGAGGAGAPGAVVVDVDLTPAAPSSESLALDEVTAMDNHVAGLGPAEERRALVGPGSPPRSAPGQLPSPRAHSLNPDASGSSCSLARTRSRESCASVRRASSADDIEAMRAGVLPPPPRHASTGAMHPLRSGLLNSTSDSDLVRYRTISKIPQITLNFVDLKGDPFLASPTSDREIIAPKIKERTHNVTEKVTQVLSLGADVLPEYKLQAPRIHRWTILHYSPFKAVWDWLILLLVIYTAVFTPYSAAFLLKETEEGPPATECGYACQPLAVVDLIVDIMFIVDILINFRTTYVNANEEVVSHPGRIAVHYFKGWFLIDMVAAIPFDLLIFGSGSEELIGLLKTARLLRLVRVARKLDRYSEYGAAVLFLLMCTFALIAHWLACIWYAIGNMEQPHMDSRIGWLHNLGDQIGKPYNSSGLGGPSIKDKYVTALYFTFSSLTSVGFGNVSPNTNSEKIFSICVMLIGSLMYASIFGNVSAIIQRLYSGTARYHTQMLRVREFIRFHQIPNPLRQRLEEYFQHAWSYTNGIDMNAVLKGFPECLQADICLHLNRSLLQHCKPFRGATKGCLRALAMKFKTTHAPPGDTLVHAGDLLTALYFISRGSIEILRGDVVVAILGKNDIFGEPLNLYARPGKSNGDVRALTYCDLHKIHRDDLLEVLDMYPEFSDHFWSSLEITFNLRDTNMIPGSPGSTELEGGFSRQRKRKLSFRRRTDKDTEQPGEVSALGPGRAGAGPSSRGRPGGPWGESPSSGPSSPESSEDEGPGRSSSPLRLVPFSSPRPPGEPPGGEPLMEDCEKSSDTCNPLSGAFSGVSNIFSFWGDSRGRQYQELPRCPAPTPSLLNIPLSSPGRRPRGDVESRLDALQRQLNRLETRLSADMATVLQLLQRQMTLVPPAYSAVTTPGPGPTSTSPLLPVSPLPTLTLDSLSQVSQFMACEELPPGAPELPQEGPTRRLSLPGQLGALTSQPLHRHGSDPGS

The experiment concerns the target Voltage-gated inwardly rectifying potassium channel KCNH2 (Homo sapiens) (UniProt Q12809). Briefly: hERG rescue from dofetilide block, primary screen, cell-based, CHO-hERG, FluxOR thallium flux, dofetilide IC70 (AID 1511).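 Note: thallium influx through hERG after potassium depolarization seen as dye fluorescence rise.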 Conditions: dofetilide IC70 present, at 10 µM, stronger effect = higher value. (The hERG channel carries a current that helps repolarise heart muscle cells.)
Turning to `COc1ccc(OC)c(C2C3=C(N=c4s/c(=C\c5cccc(O)c5)c(=O)n42)c2ccccc2CC3)c1` (stereo not drawn), the activation (rescue from dofetilide block), less the hit threshold was -0.7% (inactive).
`COc1ccc(-c2cc(C(=O)N(C)Cc3ccccc3)c3ccccc3n2)cc1`: the activation (rescue from dofetilide block), less the hit threshold was -21.9% (inactive).
For `Cc1cc(=O)oc2c1c(C)nn2-c1ccc(Cl)cc1`, the activation (rescue from dofetilide block), less the hit threshold was -1.68% (inactive).
`Nc1nnnn1/N=C/c1cccc(Br)c1`: the activation (rescue from dofetilide block), less the hit threshold was -0.31% (inactive).
Next, `CCCN(C(=O)CSc1nnnn1C)c1c(N)n(Cc2ccccc2)c(=O)[nH]c1=O`: -7.93% (inactive).
`Cc1cccc(C(=O)NCCCN(C)CCCNC(=O)c2cccc(C)c2)c1`: the activation (rescue from dofetilide block), less the hit threshold is -3.82% (inactive).
Consider `Cc1cccc(C)c1NC(=O)CS(=O)CC(=O)N1CCN(c2ccccc2)CC1` (stereo not drawn), for which the activation (rescue from dofetilide block), less the hit threshold was -5.6% (inactive).
As for `COc1ccc(CCNC(=O)CSCc2ccc(Br)cc2)cc1OC`, the activation (rescue from dofetilide block), less the hit threshold is -9.1% (inactive).
`O=C(CN1CCN(S(=O)(=O)c2cc(Cl)ccc2Cl)CC1)c1ccc(O)c(O)c1`: the activation (rescue from dofetilide block), less the hit threshold was -1.99% (inactive).
Next, `OC1CN=C2Sc3ccccc3N2C1` (stereo not drawn): 4.61% (active); `CCOc1cc(/C=N/Nc2cc(C)nc3ccc(C)cc23)ccc1O`: -14.3% (inactive).
With `Cc1cc(C)c(NC(=O)CS(=O)CC(=O)Nc2cccnc2)c(C)c1` (stereo not drawn), the activation (rescue from dofetilide block), less the hit threshold is 7.98% (active).
Next, `N#Cc1cccc(CN2CCC(=O)N(CCO)CC2)c1`: 1.97% (inactive); `CCCNCc1cc(OCC)c(OCC(=O)Nc2ccccc2)cc1Br`: -25.3% (inactive); `Cc1cc(C)c(NC(=O)CSc2nc3ccncc3[nH]2)c(C)c1`: -2.72% (inactive).
On to `Cc1nc2ccc(C(=O)N/N=C/c3ccc(O)cc3)cc2[nH]1`, for which the activation (rescue from dofetilide block), less the hit threshold is -13.1% (inactive).
On to `Cc1cc(NC(=O)CSc2nc3ccccc3n2CC(C)C)no1`, for which the activation (rescue from dofetilide block), less the hit threshold was -8.27% (inactive).
Regarding `COCCN1C=C2C(=O)C(C)(OC(=O)C3CCCC3)C(=O)C=C2C=C1c1ccsc1` (stereo not drawn), the activation (rescue from dofetilide block), less the hit threshold is -7.58% (inactive).
As to `COc1ccc(/C=C2/S/C(=N/N=C3\CC4CCC3(C)C4(C)C)NC2=O)cc1` (stereo not drawn), the activation (rescue from dofetilide block), less the hit threshold was 19.7% (active).
For `Cc1cc(OC(=O)c2c(Cl)cccc2Cl)nc(C)n1`, the activation (rescue from dofetilide block), less the hit threshold is -14.7% (inactive).
For `Cc1ccc(CNC(=O)CCNS(=O)(=O)c2cccc3nonc23)cc1`, the activation (rescue from dofetilide block), less the hit threshold is -9.61% (inactive).
Next, `CCOC(=O)CC(=O)CSc1nc(-c2ccccc2)cc(-c2ccc(Cl)cc2)c1C#N`: -4.82% (inactive); `CC12c3ccccc3C(c3ccccc31)C1C(=O)N(Cc3cccnc3)C(=O)C12` (stereo not drawn): -9.37% (inactive); `CS(=O)(=O)c1sc(C(=O)NC(=S)Nc2ccc(OC(F)(F)F)cc2)c2c1C=CCC2`: 6.46% (active).
For the compound `S=c1[nH]c2ccccc2c2ccccc12`, the activation (rescue from dofetilide block), less the hit threshold was 6.26% (active).
As for `Cc1cc(O)c(C(=O)/C=C/c2c(F)c(F)c(F)c(F)c2F)c(=O)o1`, the activation (rescue from dofetilide block), less the hit threshold is -23.3% (inactive).
As for `Cc1cc(NC(=O)CSc2nc3cc(Cl)ccc3c(=O)n2Cc2ccco2)no1`, the activation (rescue from dofetilide block), less the hit threshold was 6.67% (active).
As to `O=Cc1c(NCCc2cccc(F)c2)c2ccccc2[nH]c1=O`, the activation (rescue from dofetilide block), less the hit threshold is -6.93% (inactive).
`NS(=O)(=O)c1cccc(NC(=O)CC23CC4CC(CC(Br)(C4)C2)C3)c1`: the activation (rescue from dofetilide block), less the hit threshold is -7.94% (inactive).
Regarding `Cc1cc2c(cc1S(=O)(=O)NCc1ccc(Cl)cc1)OCC(=O)N2`, the activation (rescue from dofetilide block), less the hit threshold was -9.71% (inactive).
For the compound `O=C(CCc1ccccc1)NCCc1cccs1`, the activation (rescue from dofetilide block), less the hit threshold is -5.64% (inactive).
As for `CCc1nc2sc3c(Cl)ncnc3c2c2c1CCCC2`, the activation (rescue from dofetilide block), less the hit threshold was -13.4% (inactive).
For `O=C(Nc1ccc(-c2cscn2)cc1)C1CCCN(Cc2ccc(CO)o2)C1` (stereo not drawn) the value was -2.17% (inactive); for `CC(C)CNC(=S)NC(=O)c1ccc(Cl)cc1`, 7.52% (active); for `O=C(OCC(=O)N1CCN(C(=O)c2ccco2)CC1)c1cccc(O)c1`, -4% (inactive).
With `O=C(CSc1nnc(-c2ccccc2O)o1)NC1CCCCC1`, the activation (rescue from dofetilide block), less the hit threshold was -7.03% (inactive).
Next, `Cc1n[nH]c(=O)c2c(NC(=O)COC(=O)c3ncc(Cl)c(Cl)c3Cl)oc(C)c12`: -12.6% (inactive); `Cc1ccc2nc(-c3ccncc3)cc(C(=O)Nc3ccncc3)c2c1`: -6.13% (inactive).
Next, `Cc1cc(C)c(S(=O)(=O)c2ccccc2)c(OC(=O)c2c(F)cccc2Cl)n1`: 8.53% (active).
As for `O=C(CSc1nnnn1C1CCCC1)Nc1ccc2c(c1)OCCO2`, the activation (rescue from dofetilide block), less the hit threshold is 6.54% (active).
Take `Cn1c(CC(=O)Nc2ccc(F)cc2)nnc1SCC(=O)NC1CCCCC1`: the activation (rescue from dofetilide block), less the hit threshold is -1.47% (inactive).
For `NC(=O)COc1ccc(C23CC4CC(CC(C4)C2)C3)cc1`, the activation (rescue from dofetilide block), less the hit threshold is -4.82% (inactive).
With `Cc1cccc(S(=O)(=O)N2CN(CC3CCCO3)c3nc4ccccc4nc32)c1` (stereo not drawn), the activation (rescue from dofetilide block), less the hit threshold is -10.3% (inactive).
Take `COc1ccc(C23NCCN2C(=O)c2ccccc23)cc1` (stereo not drawn): the activation (rescue from dofetilide block), less the hit threshold is -7.58% (inactive).
Regarding `CC1(C)Cc2cccc(OCC(N)=O)c2O1`, the activation (rescue from dofetilide block), less the hit threshold is -3.71% (inactive).
Next, `CS(=O)(=O)N(Cc1nc2sc3c(c2c(=O)[nH]1)CCCC3)C1CCCCC1`: -10.9% (inactive); `O=C(COC(=O)c1cc(S(=O)(=O)N2CCCCC2)ccc1Cl)NCc1ccco1`: -13.9% (inactive); `Cc1ccc(NS(=O)(=O)c2ccc(C)c(NC(=O)COc3ccc4ccccc4c3)c2)c(C)c1`: -12.4% (inactive).
As for `Cc1nn(C)cc1N1C(=O)c2cccc3c(N)ccc(c23)C1=O`, the activation (rescue from dofetilide block), less the hit threshold is -54.8% (inactive).
Next, `Cc1cc(O)c(C2(O)C(=O)Nc3ccccc32)cc1C` (stereo not drawn): -4.06% (inactive).
Next, `COc1ccc(CN2CC[C@H]3C=CC[C@@H](C(=O)N4CCOCC4)[C@H]3C2=O)cc1OC`: 5.8% (active); `CCOc1cc(CNn2c(C)nnc2SCC(=O)NC(C)(C)C)ccc1OCC(=O)NC(C)(C)C`: -9.51% (inactive).
Regarding `CC(C)NC(=O)CCCn1c(=S)[nH]c2cc3c(cc2c1=O)OCO3`, the activation (rescue from dofetilide block), less the hit threshold is -9.07% (inactive).
With `Cc1c(NC(=O)C(C)Oc2cccc(Cl)c2)c(=O)n(-c2ccccc2)n1C` (stereo not drawn), the activation (rescue from dofetilide block), less the hit threshold is -2.29% (inactive).
Consider `N#Cc1c(N)nc2c(c1N)CC(C(F)(F)F)O2` (stereo not drawn), for which the activation (rescue from dofetilide block), less the hit threshold was -1.93% (inactive).
Take `O=C(/C=C/c1ccco1)NC(=S)Nc1ccccc1Br`: the activation (rescue from dofetilide block), less the hit threshold is 0.92% (inactive).
For `Nc1nc(SCC(=O)N2CCN(S(=O)(=O)c3ccc(Cl)cc3)CC2)n[nH]1`, the activation (rescue from dofetilide block), less the hit threshold was -4.93% (inactive).
As for `Oc1ccc2ccccc2c1N=Nc1nccs1`, the activation (rescue from dofetilide block), less the hit threshold is 29.7% (active).
With `COC(=O)c1cccc(-n2[nH]nnc2=S)c1`, the activation (rescue from dofetilide block), less the hit threshold was -7.53% (inactive).
Take `CC(C)c1nc2ccc(C(=O)O)cc2[nH]1`: the activation (rescue from dofetilide block), less the hit threshold is -0.43% (inactive).
`O=C1CCN(CCCc2ccccc2)CCN1CCO`: the activation (rescue from dofetilide block), less the hit threshold is 5.3% (active).
As for `CCOC(=O)c1ccc(Nc2cc3ccccc3c(=O)[nH]2)cc1`, the activation (rescue from dofetilide block), less the hit threshold is -10.6% (inactive).
Next, `S=c1[nH]c(-c2cccs2)cn1-c1ccccc1`: 8.23% (active); `O=C(C1CCCN1S(=O)(=O)c1ccc(Br)cc1)N1CCOCC1` (stereo not drawn): -0.78% (inactive).
Take `COc1cc(NS(=O)(=O)c2ccc3ccccc3c2)c2ncccc2c1`: the activation (rescue from dofetilide block), less the hit threshold was 5.48% (active).
Consider `Oc1ccc(N=Nc2nccs2)c(O)c1`, for which the activation (rescue from dofetilide block), less the hit threshold is -0.07% (inactive).
`CC(C)C(NC(=O)c1ccc(Cl)cc1)C(=O)O` (stereo not drawn): the activation (rescue from dofetilide block), less the hit threshold was -8.13% (inactive).
For the compound `COC(=O)c1sc(NC(=S)NC(=O)c2ccc(C)cc2)nc1C`, the activation (rescue from dofetilide block), less the hit threshold is 7.72% (active).
For the compound `CN(CCc1cn[nH]c1)C(=O)CC1C(=O)NCCN1Cc1cccc(Oc2ccccc2)c1` (stereo not drawn), the activation (rescue from dofetilide block), less the hit threshold was -5.68% (inactive).
On to `COc1ccc2c(c1)OC(O)(C(F)(F)C(F)F)CC2=O` (stereo not drawn), for which the activation (rescue from dofetilide block), less the hit threshold was -2.37% (inactive).
For the compound `Cc1ccn(C(CC(=O)c2ccc(Br)cc2)C(=O)O)n1` (stereo not drawn), the activation (rescue from dofetilide block), less the hit threshold is 5% (active).
In the case of `Cc1c(CN2CCC(CO)(CCOc3ccccc3)CC2)[nH]c2ccc(Cl)cc12`, the activation (rescue from dofetilide block), less the hit threshold was -21.9% (inactive).
Next, `CC1(C)Cc2cccc(OCC(=O)NCc3ccccc3)c2O1`: -7.06% (inactive).
Regarding `CCN(CC)C(=O)CSc1nnc(C2CCCCC2)o1`, the activation (rescue from dofetilide block), less the hit threshold was -6.69% (inactive).
For `C=CCc1cc(S(=O)(=O)c2ccc(O)c(CC=C)c2)ccc1O`, the activation (rescue from dofetilide block), less the hit threshold was -8.79% (inactive).
For `CCc1ccc(CN(C)C(=O)CCc2nnc(-c3ccc(-c4ccccc4)cc3)o2)nc1` the value was -22.3% (inactive); for `CCc1nnc(NC(=O)c2c(O)c3c([nH]c2=O)CCCC3)s1`, -12.7% (inactive).
For `CN(C)c1cc(N)c2ccccc2n1` (tested in a mixture with another compound) the value was 5% (active).
Next, `COc1cc(S(=O)(=O)N2CCOCC2)ccc1NC(=O)COc1ccc(N(C)S(=O)(=O)c2ccc(C)cc2)cc1`: -22.3% (inactive); `S=C(Cc1ccc(Cl)cc1)N1CCOCC1`: -11.3% (inactive).
For `FC(F)(F)c1ccnc(Oc2ccc(C3=NCCS3)cc2)c1`, the activation (rescue from dofetilide block), less the hit threshold is -5.42% (inactive).
Next, `S=c1ccc2ccccc2[nH]1`: -11.4% (inactive); `Cc1ccc(C(C)C)cc1OCC(=O)Nc1ccccc1N1CCCC1`: -20.3% (inactive); `COc1cc(Br)cc(/C=N/c2ncn[nH]2)c1O`: -7.59% (inactive).
For `COc1ccc(CNC(=O)C(C)n2nc(C)c3c(C)n(-c4ccccc4)nc3c2=O)c(OC)c1` (stereo not drawn) the value was -10.8% (inactive).
Take `C=CCN1C(=O)C(Cc2ccc(OCC)cc2)SC1=Nc1ccc(C(=O)O)cc1` (stereo not drawn): the activation (rescue from dofetilide block), less the hit threshold was 5.1% (active).
Turning to `CCc1ccc(NC(=O)COC(=O)c2cccs2)cc1`, the activation (rescue from dofetilide block), less the hit threshold is -2.35% (inactive).
For `COc1ccc(N2CCN(c3ccc([N+](=O)[O-])nc3)CC2)cc1`, the activation (rescue from dofetilide block), less the hit threshold was 7.73% (active).
`Cc1ccc2c(c1)nnc1nnc(SCC(=O)O)n12`: the activation (rescue from dofetilide block), less the hit threshold is 1.69% (inactive).
In the case of `Cc1nn(CC2CC2)c(=O)n1N(C)c1ncc(C(F)(F)F)cc1Cl`, the activation (rescue from dofetilide block), less the hit threshold was -8.88% (inactive).
Regarding `O=C(COC(=O)c1ccccc1NC(=O)c1ccco1)Nc1ccc2c(c1)OC(F)(F)O2`, the activation (rescue from dofetilide block), less the hit threshold was -13.6% (inactive).
For `Cn1c(SCC(=O)N2CCCC2)nnc1-c1ccc2c(c1)OCO2` the value was -8.24% (inactive); for `O=C(O)c1cccc(N2C(=O)Nc3ccccc3N2O)c1`, 5.69% (active).
In the case of `O=C(O)c1ccc(Cn2c(=S)[nH]c3cc(Cl)ccc3c2=O)cc1`, the activation (rescue from dofetilide block), less the hit threshold was -3.87% (inactive).
For the compound `CC(C)C(C(=O)NCc1ccco1)N(CC1CCCO1)C(=O)CNS(=O)(=O)c1ccc(F)cc1` (stereo not drawn), the activation (rescue from dofetilide block), less the hit threshold was 0.16% (inactive).
On to `Cc1ccc(NC(=O)c2cc([N+](=O)[O-])ccc2Cl)c(O)c1`, for which the activation (rescue from dofetilide block), less the hit threshold is -3.14% (inactive).
For `Cc1ccc2c(c1)N(S(=O)(=O)c1cc(-c3cc(C)no3)ccc1C)CCO2` the value was -7.78% (inactive).
Consider `Nc1nc(-c2ccccc2)cc(-c2ccccc2)n1`, for which the activation (rescue from dofetilide block), less the hit threshold was -6.21% (inactive).

(Values after PubChem BioAssay AID1511 (Johns Hopkins Ion Channel Center, 2009).)
